# Measured values reported in PubChem BioAssay AID1159580 (chemical genetic matrix, 2015).
# In all, about 5,500 compounds went through this assay and about 2,000 (36%) were called active. Roughly 18% stayed inconclusive and do not appear here. Some of the results follow. Unmarked numbers belong to inactive results. Rule as the data show it: active = normalized growth mostly below about 0.91 (no sharp cut-off); inconclusive = no clear call, values can overlap the other calls; inactive = mostly above about 0.92.
# Test: chemical genetic growth profiling, strain panel (AID 1159580);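 also: tested at 20 µM; growth read once vehicle control cultures reached saturation at 30 °C; 1 = growth at the plate median or of vehicle wells; lower values mean less growth of the strain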
# Conditions: S. cerevisiae deletion strains, growth OD
# [1] = locus YHR030C, strain SLT2, hits give low values
# [2] = locus YJL187C, strain SWE1, hits give low values
# [3] = locus YHR079C, strain IRE1, hits give low values
# [4] = locus YJL095W, strain BCK1, hits give low values
# [5] = locus YJR066W, strain TOR1, hits give low values
# [6] = locus YLR113W, strain HOG1, hits give low values
# [7] = locus YNL183C, strain NPR1, hits give low values
# [8] = locus YOR231W, strain MKK1, hits give low values
# [9] = locus YPL256C, strain CLN2, hits give low values
smiles,measurement,setting,value
COC(=O)C1Cc2c([nH]c3ccccc23)C2(CCN(C)CC2)N1 (stereo unspecified),normalized growth,"locus YAL013W, strain DEP1, hits give low values",1.01
same,normalized growth,"locus YBR229C, strain ROT2, hits give low values",0.989
same,normalized growth,"locus YDL101C, strain DUN1, hits give low values",0.995
same,normalized growth,"locus YDL134C, strain PPH21, hits give low values",0.981
same,normalized growth,"locus YDR150W, strain NUM1, hits give low values",0.986
same,normalized growth,"locus YEL061C, strain CIN8, hits give low values",0.993
same,normalized growth,"locus YGR078C, strain PAC10, hits give low values",0.993
same,normalized growth,[1],0.985
same,normalized growth,"locus YHR087W, strain rtc3, hits give low values",0.998
same,normalized growth,[2],0.996
same,normalized growth,"locus YJR043C, strain POL32, hits give low values",1
same,normalized growth,"locus YJR075W, strain HOC1, hits give low values",0.998
same,normalized growth,"locus YLR039C, strain RIC1, hits give low values",0.975
same,normalized growth,"locus YLR058C, strain SHM2 (second series), hits give low values",1.01
same,normalized growth,"locus YLR085C, strain ARP6, hits give low values",1.01
same,normalized growth,"locus YLR262C, strain YPT6, hits give low values",0.981
same,normalized growth,"locus YML094W, strain GIM5, hits give low values",0.961
same,normalized growth,"locus YMR219W, strain ESC1, hits give low values",0.995
same,normalized growth,"locus YMR263W, strain SAP30, hits give low values",1.02
same,normalized growth,"locus YNL128W, strain TEP1, hits give low values",0.973
same,normalized growth,"locus YNL153C, strain GIM3, hits give low values",0.999
same,normalized growth,"locus YNL298W, strain CLA4 (second series), hits give low values",1.02
same,normalized growth,"locus YNL322C, strain KRE1, hits give low values",0.987
same,normalized growth,"locus YNR030W, strain Alg12, hits give low values",1.01
same,normalized growth,"locus YOL006C, strain TOP1, hits give low values",1
same,normalized growth,"locus YPL055C, strain LGE1, hits give low values",1.01
same,normalized growth,"locus YPL241C, strain CIN2, hits give low values",0.977
same,normalized growth,"locus YPR135W, strain CTF4, hits give low values",0.944
CCCNCCCCCC[N+](C)(C)C,normalized growth,[1],1.02
same,normalized growth,[3],0.975
same,normalized growth,[4],0.979
same,normalized growth,[5],0.927
same,normalized growth,[6],1.02
same,normalized growth,[7],0.932
same,normalized growth,[8],0.984
same,normalized growth,[9],0.989
Cc1cc(-n2c(=O)[nH]c(=O)n(C)c2=O)ccc1Oc1ccc(SC(F)(F)F)cc1,normalized growth,"locus YAL021C, strain ccr4, hits give low values",0.925
same,normalized growth,"locus YAL026C, strain drs2, hits give low values",0.602 (active)
same,normalized growth,"locus YAL030W, strain snc1, hits give low values",0.565 (active)
same,normalized growth,"locus YBL061C, strain skt5, hits give low values",0.688 (active)
same,normalized growth,"locus YBR009C, strain hhf1, hits give low values",0.552 (active)
same,normalized growth,"locus YBR023C, strain chs3, hits give low values",0.742 (active)
same,normalized growth,"locus YBR171W, strain sec66, hits give low values",0.802 (active)
same,normalized growth,"locus YBR231C, strain swc5, hits give low values",0.868 (active)
same,normalized growth,"locus YBR279W, strain paf1, hits give low values",0.935
same,normalized growth,"locus YCL011C, strain gbp2, hits give low values",0.548 (active)
same,normalized growth,"locus YCL016C, strain dcc1, hits give low values",0.905 (active)
same,normalized growth,"locus YCL061C, strain MRC1, hits give low values",0.792 (active)
same,normalized growth,"locus YCL069W, strain vba3, hits give low values",0.978
same,normalized growth,"locus YCR088W, strain abp1, hits give low values",0.793 (active)
same,normalized growth,"locus YDL005C, strain med2, hits give low values",0.583 (active)
same,normalized growth,"locus YDL040C, strain nat1, hits give low values",0.863 (active)
same,normalized growth,"locus YDR001C, strain nth1, hits give low values",0.845 (active)
same,normalized growth,"locus YDR069C, strain doa4, hits give low values",0.941
same,normalized growth,"locus YDR137W, strain rgp1, hits give low values",0.405 (active)
same,normalized growth,"locus YDR159W, strain sac3, hits give low values",0.532 (active)
same,normalized growth,"locus YDR195W, strain ref2",0.418 (active)
same,normalized growth,"locus YDR297W, strain sur2, hits give low values",0.695 (active)
same,normalized growth,"locus YDR334W, strain swr1, hits give low values",0.855 (active)
same,normalized growth,"locus YDR335W, strain msn5, hits give low values",0.661 (active)
same,normalized growth,"locus YDR392W, strain spt3, hits give low values",0.141 (active)
same,normalized growth,"locus YEL003W, strain gim4, hits give low values",0.704 (active)
same,normalized growth,"locus YEL037C, strain rad23, hits give low values",0.933
same,normalized growth,"locus YEL061C, strain CIN8 (second series), hits give low values",0.647 (active)
same,normalized growth,"locus YER015W, strain faa2, hits give low values",0.994
same,normalized growth,"locus YER016W, strain bim1, hits give low values",0.935
same,normalized growth,"locus YER111C, strain swi4, hits give low values",0.75 (active)
same,normalized growth,"locus YER155C, strain BEM2 (second series), hits give low values",0.968
same,normalized growth,"locus YFR010W, strain ubp6, hits give low values",0.76 (active)
same,normalized growth,"locus YGL167C, strain pmr1, hits give low values",1.02
same,normalized growth,"locus YGL173C, strain kem1, hits give low values",0.895 (active)
same,normalized growth,"locus YGL227W, strain vid30, hits give low values",0.867 (active)
same,normalized growth,"locus YGL240W, strain doc1, hits give low values",0.629 (active)
same,normalized growth,"locus YGL253W, strain hxk2, hits give low values",0.701 (active)
same,normalized growth,"locus YHR013C, strain ard1, hits give low values",0.998
same,normalized growth,"locus YHR027C, strain rpn1, hits give low values",0.969
same,normalized growth,[1],0.811 (active)
same,normalized growth,[3],0.786 (active)
same,normalized growth,"locus YHR142W, strain chs7, hits give low values",0.318 (active)
same,normalized growth,"locus YJL092W, strain hpr5, hits give low values",0.844 (active)
same,normalized growth,"locus YJL095W, strain BCK1 (second series), hits give low values",0.754 (active)
same,normalized growth,[4],0.724 (active)
same,normalized growth,"locus YJL115W, strain asf1, hits give low values",0.926
same,normalized growth,"locus YJL129C, strain trk1, hits give low values",0.882
same,normalized growth,"locus YJL154C, strain vps35, hits give low values",0.644 (active)
same,normalized growth,"locus YJL164C, strain tpk1, hits give low values",0.346 (active)
same,normalized growth,"locus YJL166W, strain qcr8, hits give low values",0.383 (active)
same,normalized growth,[2],0.546 (active)
same,normalized growth,[5],0.75 (active)
same,normalized growth,"locus YKL160W, strain elf1, hits give low values",0.69 (active)
same,normalized growth,"locus YKR026C, strain gcn3, hits give low values",0.707 (active)
same,normalized growth,"locus YKR091W, strain srl3, hits give low values",0.908 (active)
same,normalized growth,"locus YLL001W, strain dnm1, hits give low values",0.844 (active)
same,normalized growth,"locus YLL026W, hits give low values",0.169 (active)
same,normalized growth,"locus YLL041C, strain sdh2, hits give low values",0.775 (active)
same,normalized growth,"locus YLR027C, strain aat2, hits give low values",0.589 (active)
same,normalized growth,[6],0.764 (active)
same,normalized growth,"locus YLR221C, strain rsa3, hits give low values",0.436 (active)
same,normalized growth,"locus YLR258W, strain gsy2, hits give low values",0.705 (active)
same,normalized growth,"locus YLR262C, strain YPT6 (second series), hits give low values",0.367 (active)
same,normalized growth,"locus YLR320W, strain mms22, hits give low values",0.823 (active)
same,normalized growth,"locus YLR342W, strain FKS1, hits give low values",0.864 (active)
same,normalized growth,"locus YLR357W, strain rsc2, hits give low values",0.581 (active)
same,normalized growth,"locus YLR370C, strain arc18, hits give low values",0.886 (active)
same,normalized growth,"locus YLR384C, strain iki3, hits give low values",1.03
same,normalized growth,"locus YML120C, strain ndi1, hits give low values",0.844 (active)
same,normalized growth,"locus YMR058W, strain fet3, hits give low values",0.705 (active)
same,normalized growth,"locus YMR125W, strain sto1, hits give low values",0.709 (active)
same,normalized growth,"locus YMR129W, hits give low values",1.02
same,normalized growth,"locus YMR205C, strain PFK2, hits give low values",0.705 (active)
same,normalized growth,"locus YMR231W, strain pep5, hits give low values",0.703 (active)
same,normalized growth,"locus YNL071W, strain lat1, hits give low values",0.422 (active)
same,normalized growth,[7],0.81 (active)
same,normalized growth,"locus YNL209W, strain ssb2, hits give low values",0.915 (active)
same,normalized growth,"locus YNL248C, strain rpa49, hits give low values",0.635 (active)
same,normalized growth,"locus YNL322C, strain KRE1 (second series), hits give low values",1.03
same,normalized growth,"locus YNR049C, strain mso1, hits give low values",0.98
same,normalized growth,"locus YOR001W, strain rrp6, hits give low values",0.888 (active)
same,normalized growth,"locus YOR070C, strain gyp1, hits give low values",0.754 (active)
same,normalized growth,"locus YOR080W, strain dia2, hits give low values",1.02
same,normalized growth,"locus YOR083W, strain WHI5, hits give low values",0.758 (active)
same,normalized growth,"locus YOR106W, strain vam3, hits give low values",0.424 (active)
same,normalized growth,[8],0.804 (active)
same,normalized growth,"locus YOR265W, strain rbl2, hits give low values",0.893 (active)
same,normalized growth,"locus YOR270C, strain vph1, hits give low values",0.344 (active)
same,normalized growth,"locus YOR290C, strain snf2, hits give low values",0.763 (active)
same,normalized growth,"locus YPL051W, strain arl3, hits give low values",0.636 (active)
same,normalized growth,"locus YPL078C, strain atp4, hits give low values",0.547 (active)
same,normalized growth,"locus YPL106C, strain sse1, hits give low values",0.469 (active)
same,normalized growth,"locus YPL240C, strain hsp82, hits give low values",0.954
same,normalized growth,[9],0.764 (active)
